Measurements from PubChem BioAssay (NCI).
This is part of a sample that, as a whole, favours compounds with a hit. Of some 79,000 tested, about 15% had one in any assay. Cut-off read from the data, not from the text of the source: active = growth inhibition above about 70%; inactive = the rest.

Tests used:
[1] = NCI Yeast Anticancer Drug Screen. Data for the rad50 strain (AID 155);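 note: 0% = growth of vehicle-only cultures of the same strain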; details: S. cerevisiae rad50 strain growth inhibition; at 50.0 µM; hits give high values
Method in brief: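 Growth of the mutant yeast was measured after compound exposure and referenced to vehicle-treated cultures.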

[2] = NCI Yeast Anticancer Drug Screen. Data for the mec2-1 strain (AID 157); details: S. cerevisiae mec2-1 strain, at 50.0 µM, hits give high values
Method in brief: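 Each compound was tested on mec2-1 yeast, a strain altered in DNA damage repair or cell cycle control. Growth inhibition is reported relative to vehicle.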

[3] = NCI Yeast Anticancer Drug Screen. Data for the sgs1 mgt1 strain (AID 161);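 note: 0% = growth of cultures given vehicle only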; details: S. cerevisiae sgs1 mgt1 strain, at 50.0 µM, hits give high values
Method in brief: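 Mutant yeast exposed to compound; growth scored against vehicle-only wells.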

[4] = NCI Yeast Anticancer Drug Screen. Data for the cln2 rad14 strain (AID 165);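 note: 0% = growth equal to vehicle treated cultures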; details: S. cerevisiae cln2 rad14 strain, at 50.0 µM, hits give high values
Method in brief: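 Test compounds were added to cln2 rad14 yeast cultures; inhibition of growth was then determined by comparison with vehicle treatment.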

[5] = NCI Yeast Anticancer Drug Screen. Data for the bub3 strain (AID 167); details: S. cerevisiae bub3 mutant strain, at 50.0 µM, hits give high values
Method in brief: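 Whole-cell yeast assay. The mutant strain was incubated with compounds, and growth inhibition was determined by comparison with vehicle-treated cells.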

[6] = NCI Yeast Anticancer Drug Screen. Data for the mlh1 rad18 strain (AID 175); details: S. cerevisiae mlh1 rad18 strain growth inhibition; at 50.0 µM; hits give high values
Method in brief: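 Inhibition values reflect reduced growth of mutant yeast versus vehicle-treated controls following compound exposure; the mutations affect DNA damage repair.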

Measured: growth inhibition

Nc1ccc2c(c1)C(=O)c1c(F)c(F)c(F)c(F)c1-2
inactive: [1] 16.6% | [2] -0.9% | [3] -10.7% | [4] -13.2% | [5] 4.85% | [6] 11.9%

Cc1cccc(Cl)c1NC(=O)c1cccc(C(=O)Nc2c(C)cccc2Cl)c1
inactive: [1] 9.3% | [2] 4.45% | [3] 15.4% | [4] -30.3% | [5] -2.5% | [6] 27.6%

CCOC(=O)c1c[nH]c2ccccc2c1=O
inactive: [1] 1.65% | [2] -8.95% | [3] -0.35% | [4] -16% | [5] -7.9% | [6] 2.2%
